Screening data (PubChem)
This is a sample that favours compounds with a hit; in the whole collection about 5.5% have one here.
ELG1 repair inh: blocks ELG1-dependent DNA repair in HEK293T cells | Potency, µM (doses to about 46.1 µM), without a hit: at the top dose activity change, negative = inhibition, usual class: inhibitors | HEK293T ELG1-luciferase reporter, luminescence, 16 h; DNA damage induced by 5-fluorouridine | 330,000 tested, 2.3% active; further: potency means the concentration at half of the fitted maximal effect; nearly all actives have a fitted effect of over 55% in size
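Luminescence from the luciferase reporter, measured 30 min after ONE-Glo reagent at room temperature, was the read-out. Beforehand, 2,000 cells per well were exposed for 16 hr at 37 °C to 5-fluorouridine together with compound or vehicle.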
Giardia kill: kills Giardia lamblia | AID 540267 | 340,000 tested, 0.15% active | Giardia lamblia trophozoite viability | activity change, % at 7.66 µM, hits read low; in the data active means activity change below about -80%; inconclusive means between about -30% and that limit;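 further: parasites exposed to compound for two days anaerobically before the ATP read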
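Giardia trophozoites, 100 cells per well, were exposed to compounds for 48 hrs at 37 deg C under anaerobic conditions; viability was then read as ATP content by bioluminescence after 15-30 min at room temperature.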
Coupling enz: counter-screen for Giardia aldolase inhibitors: coupling enzyme system; activity change, negative = inhibition, % at 58.2 µM, hits read low; coupling enzyme system counterscreen, AmpLite Red fluorescence; 290,000 tested, 0.67% active; in the data active means activity change below about -30%
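Activity here indicates interference with the coupling reaction, not aldolase inhibition. Compounds at 57.5 uM final met coupling enzymes for 10 min at RT; substrate and AmpLite Red detection followed, with a 525/598 nm fluorescence read after 20 min.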
Sfp inh: blocks B. subtilis Sfp PPTase activity; 310,000 tested, 3.5% active; Potency, µM, for inactives: largest response in the series, negative = inhibition, most hits filed as inhibitors; Q9F4F7; Biochemical Sfp PPTase activity, qHTS; AID 1490;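 further: the enzyme is Sfp with the accession as filed and its product quenches rhodamine fluorescence; potency means the concentration at half of the fitted maximal effect; 0% = enzyme reaction without inhibitor and -100% = no enzyme wells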
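Buffer: 50 mM Hepes-Na pH 7.6, 10 mM MgCl2, 0.01% Nonidet P-40, 0.01% BSA. Enzyme 15 nM, pre-exposed to compound 15 min; substrates then added and fluorescence change tracked over 30 min.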
* marks the source's active call; other numbers are inactive results; ? = inconclusive; nt = not tested or not shown. Unless noted, the call rests on the fitted dose curve; in most records, active means well fitted curve in the direction sought with a large enough effect; inconclusive means small, poorly fitted or top-dose-only effect, or another doubt; inactive means no such curve, though single readings can be large; an effect the other way counts as inactive or inconclusive. Unless noted, on the % scale 0 is the no-effect control and ±100 the full control effect.

SMILES | ELG1 repair inh | Giardia kill | Coupling enz | Sfp inh
COc1ccc2nc(SCC(=O)NCc3ccc(S(N)(=O)=O)cc3)[nH]c2c1 | 7% | 26 | -2 | 9%
COc1ccc(Nc2nnc(SCC(=O)/C=C3/N(C)c4ccccc4C3(C)C)s2)cc1 | 26µM* | -8 | -6 | 4%
CCCCCC[n+]1c(-c2ccccc2)csc1Nc1ccccc1 | 1% | 0 | 2 | 0%
Oc1ccc(/C=N/Nc2nc(-c3ccc(Cl)cc3)cc(C(F)(F)F)n2)cc1 | 26µM* | 7 | -4 | 2%
C#CCn1cc(/C=N/Nc2nc3ccccc3[nH]2)c2ccccc21 | ? | 17 | -2 | 11µM*
COc1cccc(NC(=O)C2C3C=CC4(O3)C2C(=O)N(CCCN2CCCCC2)C4C(=O)NC2CCCCC2)c1 (configuration not stated) | -8% | 0 | 1 | 6%
CC1=CC(=Nc2c(C)n(C)n(-c3ccccc3)c2=O)C=CC1=O | -9% | nt | -46* | 8.9µM*
COc1ccc(-c2c[n+]3c(n2-c2ccccc2)CCCCC3)cc1 | ? | -17 | 0 | 17%
O=C(Nc1ccc(Cl)cn1)C1CCN(c2ncnc3c2nc2n3CCCCC2)CC1 | 2.1µM* | -8 | 1 | -2%
c1ccc(C2Nc3cccc4cccc(c34)N2)cc1 | -5% | 21 | -11 | 28µM*
COC(=O)c1ccc(C2NC(c3ccc4c(c3)OCO4)=CC(c3ccccc3O)N2)cc1 (configuration not stated) | nt | -20 | nt | nt
CCN(CC)c1ccc2c(-c3ccc(S(=O)(=O)O)cc3S(=O)(=O)[O-])c3ccc(=[N+](CC)CC)cc-3oc2c1 | -29% | 5 | 85 | 89µM*
O=C(C1CCN(c2ccc(N3CCOCC3)nn2)CC1)N1CCN(c2ccc(F)cc2)CC1 | 16µM* | -2 | -1 | 5%
O=C(NC1CC1)c1sc2cc([N+](=O)[O-])ccc2c1Cl | ? | 5 | -2 | 0%
O=S(=O)(/N=C/c1c(O)ccc2ccccc12)c1ccccc1 | -2% | -10 | -36* | -1%
O=S(=O)(Nc1ccc(Cl)cc1NS(=O)(=O)c1ccccc1)c1ccccc1 | nt | -8 | nt | nt
COc1cccc(NC(=O)CN2C(=O)NC3(CCCc4ccccc43)C2=O)c1 (configuration not stated) | -5% | 9 | nt | nt
CCOC(=O)c1oc2ccc3c(c2c1C)C(=O)CC1(CCN(C(=O)OCC)CC1)O3 | 21µM* | 4 | 1 | -14%
COc1cc2c(cc1OC)CN(C(=O)c1cc(C3CC3)nn1-c1ccccc1)CC2 | ? | -19 | nt | nt
N#Cc1c(NCCCO)nc(-c2ccco2)c2c1CCCC2 | -26% | -13 | -16 | 40µM*
CC(=O)Nc1ccc(S(=O)(=O)N2CCN(C(=O)c3ncoc3-c3ccccc3)CC2)cc1 | -1% | 0 | 4 | 26%
O=C(Nc1cccnc1)c1ccc([N+](=O)[O-])o1 | ? | -86* | -6 | 13%
Cc1ccc(-c2[nH]c(-c3ccc(C(=O)O)cc3)nc2-c2ccccc2)cc1 | 14% | -2 | 3 | -2%
O=C(CN1CCN(c2ncccn2)CC1)Nc1ccccc1-n1cccc1 | ? | 21 | 2 | 79µM*
CC(NC(=O)c1ccccc1F)c1nnc(SCC(=O)NC2=NCCS2)n1C (configuration not stated) | 0% | 2 | 3 | 19%
SMILES | ELG1 repair inh | Giardia kill | Coupling enz | Sfp inh
COC(=O)c1cnn(-c2nc(OC)cc(OC)n2)c1C | -6% | 18 | 0 | 15%
Cc1ccc(CSc2nc3ccncc3[nH]2)cc1 | ? | -90* | 0 | 0%
CN(C(=O)c1ccc(-c2nn(C)c(=O)c3ccccc23)cc1)C1CCCCC1 | ? | 3 | 4 | 6%
CC(=O)NS(=O)(=O)c1ccc(NC(=O)CCC(=O)Oc2ccc(C)cc2)cc1 | 19% | -11 | 0 | 16%
Cc1cc(=O)[nH]c(N/N=C2/CCCC/C2=C\c2ccccc2)n1 | 8.2µM* | 18 | -8 | 2%
CC(NCc1ccccc1Cl)C(=O)Nc1ccc(S(=O)(=O)N2CCCC2)cc1 (configuration not stated) | -7% | -9 | 0 | 56µM*
COc1ccccc1/C=C\C(=O)OC[C@@H]1CCCN2CCCC[C@H]12 | nt | nt | -1 | 12%
Nc1c(Cl)cc(C2=NCCn3c2c2ccccc2[n+]3[O-])cc1Cl | -7% | ? | nt | nt
CC12CCC(C(=O)Nc3ncc([N+](=O)[O-])s3)(OC1=O)C2(C)C (configuration not stated) | -5% | -86* | 1 | 2%
CC(C)Cn1nnnc1S(=O)(=O)Cc1ccccc1 | nt | nt | 1 | 3%
COc1cc(OC)c(OC)cc1/C=C1/Cc2ccccc2C1=O | 8% | 0 | 0 | 11%
CN(C)CCCNC(=O)C[C@H]1C[C@H](C(=O)N2CCOCC2)[C@@]2(C)c3[nH]c4ccc(Cl)cc4c3CCN2C1=O | 12% | -2 | nt | nt
CC(CCC#N)[N+](=O)[O-] (configuration not stated) | nt | nt | 2 | -6%
O=C(NCc1ccco1)c1ccc2c(c1)N(Cc1ccccc1)CCS2 | ? | -1 | -4 | -10%
O=C(NCC1CCCO1)c1cccc2c1C(=O)c1ccc(N3CCC(Cc4ccccc4)CC3)cc1S2(=O)=O (configuration not stated) | 2.6µM* | -27 | nt | nt
COc1cccc(F)c1C(=O)NC(=O)Nc1ccc2nc(C)oc2c1 | ? | 10 | -31* | -38%
Cc1cccnc1NC(=S)Nc1ccc(F)cc1F | ? | -1 | 4 | 18µM*
CCOc1ccc2ncc(S(=O)(=O)c3ccccc3)c(N3CCN(c4ccc(OC)cc4)CC3)c2c1 | 18µM* | -9 | 0 | -3%
C=C1CC[C@H](O)C/C1=C/C=C1\CCC[C@]2(C)[C@@H]([C@H](C)CC[C@@H](O)C(C)(C)O)CC[C@@H]12 | nt | nt | 4 | -4%
Cc1ccc(/C=C/C(=O)OCC(=O)c2ccc3c(c2)NC(=O)CO3)o1 | 12µM* | 2 | nt | nt
Nc1ccc2nc(C(F)(F)F)[nH]c2c1 | 5% | 6 | -6 | 3%
COc1ccc(CCNC(=O)/C(C#N)=C/c2ccc(OCC(=O)NCC3CCCO3)cc2)cc1OC (configuration not stated) | ? | -2 | 0 | 17%
CCOc1ccc(-c2ccc(SC)nn2)cc1 | ? | -87* | 1 | 8%
CCCCN1/C(=C/c2ccc3ccccc3[n+]2CC)Sc2ccccc21 | ? | 8 | 7 | -16%
O=C(CCl)N(c1ccccc1)C1CCCCC1 | 16µM* | -17 | 3 | 6%
COc1ccccc1NC(=O)COC(=O)c1ccc([N+](=O)[O-])s1 | 6% | 6 | 1 | 6%
Cc1ccc(NC2=C/C(=N\S(=O)(=O)c3cccs3)c3ccccc3C2=O)c(C)c1 | ? | -22 | -2 | -7%
Cc1ccc(C)c2[nH]c(=O)c(CN(CC3CCCO3)C(=O)NC3CCCCC3)cc12 (configuration not stated) | 8.2µM* | 0 | 1 | 9%
Cn1c(=O)n(C/C=C/c2ccccc2)c(=O)c2c1nc1n2CCCN1Cc1ccccc1 | 21µM* | 4 | -1 | 9%
Cc1ccc(S(=O)(=O)N(C)/N=C/c2ccc(N(C)C)cc2)cc1 | ? | 4 | 4 | 1%
